HSF1 activator – increases HSF-1 driven luciferase reporter signal. NIH3T3-HGL HSF-1 luciferase reporter, MG132, 8 h; 100% = twice DMSO control signal. actives 1.7% (n = 300,000). activation, % at 9 µM. AID 504408;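 active = mean replicate activation of at least 50% with a set share of replicates each reaching 50%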
HSF1 inhib – HSF1 inhibition; NIH3T3-HGL HSE-luciferase, MG132-induced, luminescence 8 h; stronger effect = lower value; activity change, negative = inhibition, % at 7.5 µM (by protocol); actives 0.77% (n = 300,000); AID 2098;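 active = more than half of replicate wells show activity change below -50%, luminescence cut by over half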;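 note: luciferase reports HSF-1 transcriptional activity via heat shock element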
DAX1 inh – NR0B1 (DAX1) inhibition. actives 0.99% (n = 340,000). P51843. inhibition, % at 6.75 µM. HEK293 Gal4-DAX1 luciferase reporter, luminescence;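 active = inhibition above the mean over all tested compounds plus 3 SD, cut at about 4.2% in these data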;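 note: inhibition shows as a rise in luminescence from relieved DAX1 repression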
HSP90 inh – blocks HSP90-mediated luciferase refolding in reticulocyte lysate | actives 0.91% (n = 290,000) | Rabbit reticulocyte lysate, luciferase refolding luminescence, 3 h | inhibition, % at 5.6 µM;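 active = inhibition above the screen-wide mean plus 3 SD, computed separately per campaign, cut at about 16% in these data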;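 note: inhibitors lower the luminescence because luciferase stays unfolded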
AHR act – human AHR activation | P35869 | AHR-responsive luciferase reporter cells, luminescence | activation, % at 5 µM | actives 2.5% (n = 320,000); in the data active = activation above about 47%
FXN GAA850 act – activators of GAA850 frataxin (FXN) promoter. actives 0.56% (n = 360,000). activation, % at 6 µM. HEK293 lucGAA850 FXN promoter luciferase reporter, 24 h; percent of 10 µM SAHA response;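 active = activation above the average of all compounds screened plus 3 SD, cutoff fixed separately per campaign, cut at about 7.5% in these data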
Hits are given with their value; - = inactive; . = no result given. A selection: hits, their analogues and other compounds. The true share with any hit is near 5.9%.

SMILES	HSF1 activator	HSF1 inhib	DAX1 inh	HSP90 inh	AHR act	FXN GAA850 act
COc1ccc(-c2nc3c4ccccc4ccn3c2CN2CCOCC2)cc1OC	-	-	-	-	58.4	-
Cc1nn(-c2ccc(Cl)cc2)c2sc(C(=O)c3c(N)n(C)c(=O)n(C)c3=O)cc12	-	-	-	-	47	-
CCCCn1c(N)c(N(CC(C)C)C(=O)c2ccc3c(c2)NC(=O)C(C)S3)c(=O)[nH]c1=O (stereo unspecified)	-	-	-	-	-	-
CC1CCCCN1C(=O)CN1CCC(c2nc3ccc(Cl)cc3[nH]2)CC1 (stereo unspecified)	-	-	4.5	-	-	-
Cc1c(C(=O)Nc2ccc(F)cc2)c2ccccn2c1CCc1ccncc1	-	-	-	-	90	-
CCOc1cccc(/C=C(\C#N)C(=O)NC2CC2)c1	-	-	-	.	-	-
CC1CN(c2ncnc3c2cnn3-c2ccc(Cl)cc2)CC(C)O1 (stereo unspecified)	-	-	-	16.4	-	-
COc1ccc(C(C)=O)cc1CC(=O)Nc1cccc(S(=O)(=O)N2CCOCC2)c1	.	.	-	.	-	-
CCCCn1c(N)c(N(CCOC)C(=O)COC(=O)COc2cc(C)ccc2Cl)c(=O)[nH]c1=O	-	-	-	.	-	-
Cc1sc(NC(=O)c2ccccc2F)c(CN2CCCCC2)c1C	57.7	-	-	-	-	-
NC(=O)c1ccsc1NC(=O)CCS(=O)(=O)c1ccc(F)cc1	-	-	-	.	-	-
C[C@H]1CN([C@@H](C)CO)C(=O)CCCn2nncc2CO[C@@H]1CN(C)Cc1ccncc1	.	.	-	.	.	-
COc1ccccc1CNCC(c1ccccc1)c1ccccc1	61.0	-	-	-	-	-
Brc1ccc(/C=N/Nc2nc3ccccc3o2)cc1	63	-	-	-	-	-
O=C(O)c1ccc2c3c(cccc13)C(=O)N(c1ccccc1)C2=O	-	-	-	-	-	-
COc1ccc(C(=O)N/N=C/c2ccccc2OC(=O)c2ccccc2)cc1	-	-	-	-	-	-
Cc1ccc(NC(=O)COC(=O)C2COc3ccccc3O2)cc1 (stereo unspecified)	.	.	-	.	-	-
CCN1CCCC1CNC(=O)Cn1cc(C)c(=O)[nH]c1=O (stereo unspecified)	.	.	-	.	.	-
O=C(NCC1CCN(C(=O)c2ccc([N+](=O)[O-])cc2)CC1)c1ccc([N+](=O)[O-])cc1	-	-	-	-	-	-
CC(C)(C)c1ccc(C2=CC(c3ccccc3F)n3ncnc3N2)cc1 (stereo unspecified)	-	-	-	.	-	-
CC1CC(C)(C)N(C(=O)NC2CCCCC2)c2ccccc21 (stereo unspecified)	56.5	-	-	-	-	-
CCC(C)(C)C1CCC(NC(=O)c2ccc(S(=O)(=O)N3CCOCC3)cc2)CC1 (stereo unspecified)	.	.	-	.	-	-
CC(N)c1csc(Nc2nccc(C(F)(F)F)n2)n1 (stereo unspecified)	.	.	.	.	.	-
CCCCOc1ccc(N=Cc2ccc[nH]2)cc1	-	-68.0	-	-	-	-
O=C(Nc1ccc(Cl)cc1)c1csc([C@@H]2C[C@H](O)[C@@H](CO)O2)n1	.	.	.	.	.	-
SMILES	HSF1 activator	HSF1 inhib	DAX1 inh	HSP90 inh	AHR act	FXN GAA850 act
CCc1c(C)nc(SCC(=O)Nc2cccc(Br)c2)[nH]c1=O	57	-	-	-	-	-
C[C@@H]1CN([C@@H](C)CO)C(=O)c2cc(N(C)C)ccc2O[C@@H](C)CCCCO[C@@H]1CN(C)S(=O)(=O)c1cccs1	.	.	-	.	.	-
CC1(C)CC(=O)N(Cc2ccccc2)C(=O)C1	-	-	4.5	-	-	-
O=c1c(N2CCOCC2)c(N2CCOCC2)c1=O	-	-	7.2	-	-	-
Cc1ccc(NC(=O)CCN2C(=O)C3CCCCC3C2=O)cc1[N+](=O)[O-] (stereo unspecified)	-	-53	-	.	-	-
COc1ccc(S(=O)(=O)NC(=O)C2(C)CCN2C(=O)Cc2cc(C)cc(C)c2)cc1 (stereo unspecified)	.	.	.	.	.	-
COc1cccc(C(=O)c2c[nH]c(C(=O)NCc3ccco3)c2)c1	-	-56	-	-	-	-
CC(=O)OCC(=O)N1N=C(c2ccc3ccccc3c2)CC1c1ccccc1 (stereo unspecified)	52.8	-	-	-	-	-
Cc1cccc(CCN2C(N(C)C)=NC[C@@H]2C)c1	.	.	-	.	-	-
COC(=O)C1=C(C)N(c2ccc(OC)cc2)C(C)=C(C(=O)OC)C1c1ccc(OC)cc1	-	-	.	-	-	-
c1ccc(-c2noc(-c3ccc4c(c3)OCO4)n2)nc1	-	-	-	41	-	-
Cc1cc2nc(-c3ccc(SCC(=O)Nc4nccs4)nc3)[nH]c2cc1C	.	.	-	-	.	-
COc1cc(OC)c(N(C)S(=O)(=O)c2cccc(C(=O)Nc3nnc(C4CC4)s3)c2)cc1Cl	131	-	-	-	-	-
CC1=C(C(=O)NC(C)c2ccccc2)C2(CCC(C)CC2)OC1=O (stereo unspecified)	-	-	-	-	-	-
Nc1ccc(C23CC4CC(CC(CO)(C4)C2)C3)cc1	-	-	-	-	-	-
COc1ccc2oc(C(=O)N3CCN(S(=O)(=O)c4cccc([N+](=O)[O-])c4)CC3)c(C)c2c1	-	-	-	-	-	-
CC(=O)c1cccc(NC(=O)c2cnn3ccccc23)c1	-	-	-	-	-	-
O=C(Oc1ccc2c(-c3ccccc3)cc(=O)oc2c1)c1cccs1	-	-	4.4	-	-	-
c1ccc(-c2ccc(-n3ccnc3)cc2)cc1	72	-	-	-	-	-
COc1ccccc1N(C(=O)c1ccco1)C(C(=O)NC1CCCC1)c1cccs1 (stereo unspecified)	-	-	-	-	-	-
Cc1cc(NC(=O)OC2CCCCC2)ccc1[N+](=O)[O-]	71	-	-	-	-	-
CC(=O)c1ccc(/C=C/c2nc3ccccc3n2C)o1	66.2	-	.	-	-	-
Cc1cc(SCCOc2ccccc2)nc(N)n1	-	-	5.1	-	-	-
CCN(CC)C(=O)C1=C(C)N(Cc2ccc(C(C)(C)C)cc2)C(=O)C(CC(=O)NCc2cccs2)C1 (stereo unspecified)	.	.	-	.	.	-
Nc1cc(C(F)(F)F)ccc1NCCc1ccccn1	-	-	-	-	64	-
SMILES	HSF1 activator	HSF1 inhib	DAX1 inh	HSP90 inh	AHR act	FXN GAA850 act
COc1ccc(Oc2ccc(/C=N/NC(=O)c3cccnc3)cc2[N+](=O)[O-])cc1	-	-	4.6	-	-	-
COc1ccc(NC(=O)N(C)C[C@H]2OCc3cnnn3CCCC(=O)N([C@H](C)CO)C[C@@H]2C)cc1	.	.	-	.	.	-
Cc1ccc(C(C)(C)C)cc1S(=O)(=O)N1CCC(C(=O)N2CCN(c3ccc(O)cc3)CC2)CC1	.	.	-	.	-	-
Cc1ccc(NC(=O)C(=O)NCC2CCCO2)cc1C (stereo unspecified)	-	-	5.8	-	-	-
CCOc1ccc(-c2cc(C(=O)Nc3ccc4c(c3)OCCO4)c3ccccc3n2)cc1	-	-	-	-	-	-
Cc1ccc(NC2c3ccccc3C(=O)N2c2cccnc2)cc1 (stereo unspecified)	-	-	5.5	-	-	-
CCOC(=O)N1CCN(C(=S)NC(C)(C)C)CC1	-	-	5.2	-	-	-
Cc1cc(NC(=O)c2ccc(F)cc2)n(CCOC(=O)c2ccc(F)cc2)n1	-	-	-	-	49.8	-
O=C(CC(c1ccco1)S(=O)(=O)c1ccccc1)c1ccccc1 (stereo unspecified)	84.9	-	-	-	-	-
